PPARg SRC-3 ag = PPARgamma agonists recruiting SRC-3 coactivator, primary screen, biochemical | Peroxisome proliferator-activated receptor gamma (Homo sapiens), P37231 | biochemical PPARgamma/SRC-3 coactivator recruitment assay | activation, % at 8 µM | 200,000 tested, 0.26% active | AID 731, 2007; in the data active means activation above about 23%;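 further: 0% = DMSO and 100% = reference agonist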
Target sequence (P37231 whole entry, looked up): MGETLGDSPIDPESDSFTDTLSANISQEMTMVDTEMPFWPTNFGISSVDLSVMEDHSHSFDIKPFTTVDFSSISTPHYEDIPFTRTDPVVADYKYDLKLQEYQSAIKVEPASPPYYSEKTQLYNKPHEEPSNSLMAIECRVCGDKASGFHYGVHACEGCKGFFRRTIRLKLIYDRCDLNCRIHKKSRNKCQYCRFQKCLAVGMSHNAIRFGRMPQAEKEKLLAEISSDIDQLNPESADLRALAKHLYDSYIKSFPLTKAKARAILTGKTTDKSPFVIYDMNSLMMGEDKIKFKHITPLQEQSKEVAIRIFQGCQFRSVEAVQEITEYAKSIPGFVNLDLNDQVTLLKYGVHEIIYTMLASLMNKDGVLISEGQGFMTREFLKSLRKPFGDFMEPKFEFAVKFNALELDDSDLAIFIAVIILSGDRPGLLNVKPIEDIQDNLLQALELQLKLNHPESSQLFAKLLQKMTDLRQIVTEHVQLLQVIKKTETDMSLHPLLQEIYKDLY
PPARg SRC-2 ag = agonists of PPARg-SRC-2 recruitment, primary screen, biochemical, HTS; Peroxisome proliferator-activated receptor gamma (Homo sapiens), P37231; PPARgamma LBD-SRC-2 recruitment; activation, % at 8 µM; 200,000 tested, 0.34% active; AID 1032, 2008; in the data active means activation above about 22%;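 further: 0% = vehicle and 100% = reference agonist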
TR-FRET SRC-2 ct = TR-FRET signal artefacts, primary screen, artefact control for PPARgamma SRC-2 agonist project, biochemical | AID 1049, 2008 | TR-FRET artefact counter-screen; active compounds read high | 200,000 tested, 0.4% active | TR-FRET ratio at 8 µM
SRC1 TRFRET art = TR-FRET detection interference compounds, primary screen, artefact control for PPARgamma SRC-1 recruitment agonists, biochemical, TR-FRET emission ratio; TR-FRET detection artefact counter-screen; active compounds read high; TR-FRET ratio at 8 µM; 99,000 tested, 0.34% active; AID 1051, 2008; in the data active means TR-FRET ratio above about 2300
SRC3 TRFRET art = TR-FRET detection interference compounds, artefact control for PPARgamma SRC-3 recruitment agonists, biochemical, TR-FRET ratio | AID 1048, 2008 | 99,000 tested, 0.39% active | TR-FRET ratio at 8 µM | TR-FRET artefact counter-screen, PPARgamma/SRC-3 format; active compounds read high
PPARg SRC-1 ag = PPARgamma agonists recruiting SRC-1 coactivator, primary screen, biochemical; Peroxisome proliferator-activated receptor gamma (Homo sapiens), P37231; PPARgamma-SRC-1 coactivator recruitment biochemical assay; activation, % at 8 µM; 200,000 tested, 0.41% active; AID 631, 2007; in the data active means activation above about 19%;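 further: 0% = DMSO and 100% = reference agonist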
PPARg SRC2 conf = agonists of PPARgamma SRC-2 coactivator recruitment, confirmation, biochemical, HTS; shares compounds with PPARg SRC-3 ag; biochemical SRC-2 recruitment by PPARgamma; 790 tested, 52% active; AID 1297, 2008; activation, % at 8 µM; in the data active means activation above about 22%;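 further: 0% = vehicle alone and 100% = reference agonist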
PPARg SRC1 conf = PPARgamma agonists recruiting SRC-1 coactivator, confirmation, biochemical. shares compounds with PPARg SRC-3 ag. 790 tested, 43% active. activation, % at 8 µM. PPARgamma–SRC-1 coactivator recruitment biochemical assay; in the data active means activation above about 20%;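 further: 0% = vehicle wells and 100% = reference agonist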
PPARg SRC3 ag = PPARgamma-driven SRC-3 coactivator recruitment agonists, confirmation, biochemical; shares compounds with PPARg SRC-3 ag; activation, % at 8 µM; 790 tested, 29% active; biochemical PPARgamma-SRC-3 coactivator recruitment, agonist mode; in the data active means activation above about 24%;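 further: 0% = vehicle wells and 100% = reference agonist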
Numbers without * were called inactive. Only some compounds are listed: those with a hit (about 0.9% of all), similar ones and a draw of the others. Unless noted, no stated cut-off is given here; in the data, active means TR-FRET ratio above about 2000; inactive means the rest.

Screening O=C(CCCNC(=O)/C(=C/c1ccccc1F)NC(=O)c1ccccc1)OCc1ccccc1 returned PPARg SRC-3 ag 0, PPARg SRC-2 ag -1, TR-FRET SRC-2 ct 1331, SRC1 TRFRET art 1517, SRC3 TRFRET art 1394 and PPARg SRC-1 ag 6.
`CN(C)c1ccc(N2CN=C3SCC(=O)N3C2)cc1` gave PPARg SRC-3 ag 86*, PPARg SRC-2 ag 64*, TR-FRET SRC-2 ct 2229*, PPARg SRC-1 ag 50*, PPARg SRC2 conf 6, PPARg SRC1 conf 10 and PPARg SRC3 ag 3.
Screening Fc1ccc(CNC(=S)NC2CCCCCC2)cc1 returned PPARg SRC-3 ag 1, PPARg SRC-2 ag -1, TR-FRET SRC-2 ct 1356, SRC1 TRFRET art 1886, SRC3 TRFRET art 1608 and PPARg SRC-1 ag -3.
Screening COc1ccccc1Cn1c(=O)c2ccccc2n2c(Sc3ncnc4sccc34)nnc12 returned PPARg SRC-3 ag 29*, PPARg SRC-2 ag 8, TR-FRET SRC-2 ct 3587*, PPARg SRC-1 ag 26*, PPARg SRC2 conf 9, PPARg SRC1 conf 9 and PPARg SRC3 ag 6.
CCOC(=O)C1C(C)=C(Nc2ccc(OC)cc2)C(=O)N1c1ccc(OC)cc1 (configuration not stated) was read as PPARg SRC-3 ag 0, PPARg SRC-2 ag -4, TR-FRET SRC-2 ct 1565, SRC1 TRFRET art 1827, SRC3 TRFRET art 1427 and PPARg SRC-1 ag 4.
Screening COc1ccc2c(c1)Sc1ccccc1N2 returned PPARg SRC-3 ag 13, PPARg SRC-2 ag 17, TR-FRET SRC-2 ct 1917, SRC1 TRFRET art 2097, SRC3 TRFRET art 1823, PPARg SRC-1 ag 27*, PPARg SRC2 conf 11, PPARg SRC1 conf 14 and PPARg SRC3 ag 13.
Screening CCOc1ccc(S(=O)(=O)N(C)c2ccc(OCC(=O)Nc3nc(-c4cc(OC)ccc4OC)cs3)cc2)cc1 returned PPARg SRC-3 ag 18, PPARg SRC-2 ag 26*, TR-FRET SRC-2 ct 2453*, SRC1 TRFRET art 2860*, SRC3 TRFRET art 2621*, PPARg SRC-1 ag 25*, PPARg SRC2 conf 32*, PPARg SRC1 conf 26* and PPARg SRC3 ag 21.
For Cc1ccccc1OCc1nnc2c3cnn(C)c3ncn12 the results were PPARg SRC-3 ag -2, PPARg SRC-2 ag 3, TR-FRET SRC-2 ct 1419, SRC1 TRFRET art 1828, SRC3 TRFRET art 1326 and PPARg SRC-1 ag -3.
Cc1ccc(NC(=O)CSc2nc3ccccc3c3nc(CCc4c(C)n[nH]c4C)nn23)cc1F was read as PPARg SRC-3 ag 22, PPARg SRC-2 ag 6, TR-FRET SRC-2 ct 1631, PPARg SRC-1 ag 25*, PPARg SRC2 conf 2, PPARg SRC1 conf -1 and PPARg SRC3 ag 2.
For O=C(O)c1cn[nH]c1-c1cccc([N+](=O)[O-])c1 the results were PPARg SRC-3 ag 6, PPARg SRC-2 ag 11, TR-FRET SRC-2 ct 1483, SRC1 TRFRET art 1771, SRC3 TRFRET art 1543 and PPARg SRC-1 ag 8.
Screening CCOC(=O)CSc1cc(=O)n(CC)c2ccccc12 returned PPARg SRC-3 ag 32*, PPARg SRC-2 ag 36*, TR-FRET SRC-2 ct 2136*, PPARg SRC-1 ag 28*, PPARg SRC2 conf 27*, PPARg SRC1 conf 17 and PPARg SRC3 ag 19.
CC(C)OC(=O)C(C)Nc1n[nH]c(=S)[nH]c1=O (configuration not stated) was read as PPARg SRC-3 ag 45*, PPARg SRC-2 ag 66*, TR-FRET SRC-2 ct 3006*, SRC1 TRFRET art 3785*, SRC3 TRFRET art 3327*, PPARg SRC-1 ag 71*, PPARg SRC2 conf 98*, PPARg SRC1 conf 74* and PPARg SRC3 ag 64*.
`Cn1c(=Nc2ccc(N3CCOCC3)cc2)ccc2ccccc21` gave PPARg SRC-3 ag -6, PPARg SRC-2 ag -5, TR-FRET SRC-2 ct 1413 and PPARg SRC-1 ag -3.
Screening O=c1c2cnn(-c3ccccc3)c2nc(-c2cccs2)n1-c1ccc(Cl)cc1 returned PPARg SRC-3 ag -10, PPARg SRC-2 ag -6, TR-FRET SRC-2 ct 1373 and PPARg SRC-1 ag 5.
`CCOC(=O)C1CCCN(CC(=O)Nc2c(C(=O)OC)[nH]c3ccc(Br)cc23)C1` (configuration not stated) gave PPARg SRC-3 ag 42*, PPARg SRC-2 ag 40*, TR-FRET SRC-2 ct 2688*, PPARg SRC-1 ag 26*, PPARg SRC2 conf 34*, PPARg SRC1 conf 23* and PPARg SRC3 ag 24*.
Screening Cc1cc(C)cc(C(=O)NCC(=O)OCC(=O)Nc2cccnc2Cl)c1 returned PPARg SRC-3 ag 1, PPARg SRC-2 ag 4, TR-FRET SRC-2 ct 1420, SRC1 TRFRET art 2046, SRC3 TRFRET art 1512 and PPARg SRC-1 ag 12.
`CCn1c(=O)cc(SCC(=O)N2CCN(C)CC2)c2ccccc21` gave PPARg SRC-3 ag 40*, PPARg SRC-2 ag 34*, TR-FRET SRC-2 ct 2120*, PPARg SRC-1 ag 27*, PPARg SRC2 conf 30*, PPARg SRC1 conf 20* and PPARg SRC3 ag 21.
`Cc1nonc1OCCNC(=O)C12CC3CC(CC(C3)C1)C2` gave PPARg SRC-3 ag -13, PPARg SRC-2 ag 5, TR-FRET SRC-2 ct 1500 and PPARg SRC-1 ag 1.
c1ccc(CCn2c(C3CC3)nc3ccccc32)cc1 was read as PPARg SRC-3 ag 5, PPARg SRC-2 ag 4, TR-FRET SRC-2 ct 1472 and PPARg SRC-1 ag 4.
CCCCN(CC)C(=O)CSc1cc(=O)n(C)c2ccccc12 was read as PPARg SRC-3 ag 74*, PPARg SRC-2 ag 51*, TR-FRET SRC-2 ct 2446*, PPARg SRC-1 ag 55*, PPARg SRC2 conf 32*, PPARg SRC1 conf 20* and PPARg SRC3 ag 21.
C=CCN(c1cccc(C(F)(F)F)c1)S(=O)(=O)c1cccc(C(=O)OCC(=O)NCCC)c1 was read as PPARg SRC-3 ag 8, PPARg SRC-2 ag 2, TR-FRET SRC-2 ct 1647, SRC1 TRFRET art 1986, SRC3 TRFRET art 1742 and PPARg SRC-1 ag 3.

Screening data deposited in PubChem by The Scripps Research Institute Molecular Screening Center.
